Reference: PubChem BioAssay AID540333 (Southern Research Specialized Biocontainment Screening …, 2011)
Among all 10,000 compounds or so, about 320 (3.2%) were called active. Cut-off read from the data, not from the text of the source: active = CPE inhibition mostly above about 9.1% (no sharp cut-off); inactive = mostly below about 7.2%. The sample as a whole holds a higher share of actives than the screen did.

assay: antivirals protecting cells from dengue CPE – CPE readout, HTS (AID 540333); conditions: Dengue virus CPE inhibition in host cells, at 20 µM; stronger effect = higher value

Row | Compound | CPE inhibition
1 | CN(CC(=O)Nc1ccc(S(=O)(=O)N2CCCC2)cc1)Cc1ccc(Cl)cc1Cl | 13.3% (active)
2 | CC1CC(=O)N(c2ccc(NCc3ccc(Cl)cc3)c([N+](=O)[O-])c2)C1=O (stereo not given) | 0.275% (inactive)
3 | Cc1cc(C)nc(N/N=C/C=C/c2ccccc2)n1 | 0.52% (inactive)
4 | O=C(C[n+]1cc(-c2ccc(F)cc2)n2c1CCC2)Nc1nc(-c2ccccc2)cs1 | 0.55% (inactive)
5 | CCCCNC(=O)c1cccc2c(=O)c(C)c(-c3ccccc3)oc12 | inactive
6 | Cc1ccc(-n2c(SCC(=O)N3c4ccccc4Sc4ccccc43)nnc2-c2ccncc2)cc1 | 13.2% (active)
7 | CCc1ccc(OCC2c3cc(OC)c(OC)cc3CCN2C(=S)NCCOC)cc1 (stereo not given) | 17.3% (active)
8 | COc1cc(C(=O)NCC(c2ccco2)N(C)C)cc(OC)c1OC (stereo not given) | 0.055% (inactive)
9 | Cc1ccc(C(c2nnnn2C2CCCC2)N2CCc3ccccc32)cc1 (stereo not given) | 18.1% (active)
10 | CCCCOC(=O)c1ccc(NC(c2ccc(C)cc2)P(=O)(OC)OC)cc1 (stereo not given) | 41.4% (active)
11 | COCCNC(=S)N/N=C(\C)c1ccc2cc(OC)ccc2c1 | 0.1% (inactive)
12 | COc1ccccc1-c1nnc(NC(=O)C2=COCCO2)o1 | 0.3% (inactive)
13 | O=C(/C=C/c1ccc(-c2ccccc2[N+](=O)[O-])o1)c1ccccc1 | 3.25% (inactive)
14 | Cc1cc(C(=O)N/N=C/c2cc(Br)cc([N+](=O)[O-])c2O)c2ccccc2n1 | 0.34% (inactive)
15 | O=C1CN(C(=O)COc2ccc(Br)cc2F)c2ccccc2N1 | inactive
16 | CC(C)OC(=O)/C(=C/c1ccc(Br)cc1)NC(=O)c1ccco1 | inactive
17 | Cc1cccn2c(=O)c(/C=C(\C#N)C(N)=O)c(N3CCN(Cc4ccc5c(c4)OCO5)CC3)nc12 | 0.905% (inactive)
18 | S=C(NCCN1CCOCC1)Nc1ccccc1Cl | inactive
19 | CCOC(=O)c1cc(-c2ccccc2)sc1NC(=O)C(C)C | 0.57% (inactive)
20 | Cc1ccc(NC(=S)NC(C)CCc2ccccc2)cc1C (stereo not given) | 19.3% (active)
21 | O=C(CCc1nc2ccccc2c(=O)[nH]1)OCC(=O)c1ccc(C2CCCCC2)cc1 | 1.97% (inactive)
22 | COc1nccnc1NS(=O)(=O)c1ccc(NC(=S)NC(=O)c2ccccc2)cc1 | inactive
23 | Cc1ccc(SCCNC(=O)/C=C/c2cccc([N+](=O)[O-])c2)cc1 | 6.54% (inactive)
24 | CCCn1c(C(C)Nc2nc(-c3ccc(Cl)c([N+](=O)[O-])c3)cs2)nc2ccccc21 (stereo not given) | 29.9% (active)
25 | Cc1ccc(-n2c(SCC(=O)Nc3cccc(S(N)(=O)=O)c3)nc3ccccc32)cc1 | 10.4% (inactive)
26 | O=C(C1=NN[C@@H]2C(=O)N(c3cccc(C(F)(F)F)c3)C(=O)[C@H]12)C(c1ccccc1)c1ccccc1 | 0.31% (inactive)
27 | COc1ccccc1NC(c1cccnc1)c1ccc2cccnc2c1O (stereo not given) | 0.795% (inactive)
28 | Cc1c(NC2=C(Cl)C(=O)N(c3ccccc3Cl)C2=O)c(=O)n(-c2ccccc2)n1C | inactive

Row | Compound | CPE inhibition
29 | COc1ccc(NC(=O)CC2(Cc3ccccc3)CCOC(C)(C)C2)cc1 (stereo not given) | inactive
30 | O=C(CSc1nnc(SCc2cccc3ccccc23)s1)N/N=C/c1c[nH]c2ccccc12 | 23.8% (active)
31 | CN(c1ccccc1)S(=O)(=O)c1ccc(Cl)c(C(=O)NCCc2c[nH]c3ccccc23)c1 | 2.39% (inactive)
32 | S=c1[nH]nc(COc2ccccc2)n1/N=C/c1cccs1 | inactive
33 | CCCCNC(=O)c1onc(CSc2cccc(OC)c2)c1C(=O)O | inactive
34 | CCn1ncc(/C=C/C(=O)C2CC2)c1C | 2.21% (inactive)
35 | CCN(Cc1ccccc1)C(=O)C1CCN(C/C(C)=C/c2ccccc2)CC1 | inactive
36 | S=C(Nc1ccccc1Cl)N1CCN(Cc2ccccc2)CC1 | 0.465% (inactive)
37 | CCN1C(=O)[C@@H]2[C@@H](c3ccc(-c4ccc(Cl)c(Cl)c4)cc3)N3CCC[C@@]3(C(=O)OC)[C@@H]2C1=O | 3.61% (inactive)
38 | CCOc1ccc(NCc2nnc(SCc3ccc(Cl)cc3)n2-c2ccccc2)cc1 | 15.5% (active)
39 | CCOC(=O)C(C)(C)N(Cc1cccc(C)c1)S(=O)(=O)c1ccc(Cl)c([N+](=O)[O-])c1 | 7.24% (inactive)
40 | CC12CCC(C(=O)N(c3cccc(Cl)c3)C1=O)C2(C)C (stereo not given) | inactive
41 | CC(=O)N1N=C(c2ccc(Br)cc2)OC1(C)CC(=O)Nc1ccccc1 (stereo not given) | 4.7% (inactive)
42 | CC(C)(C)c1ccc(S(=O)(=O)N2CCSC2)cc1 | 0.03% (inactive)
43 | COc1ccc(CC(=O)NNc2ncnc3c2cnn3C)cc1 | inactive
44 | O=C(OC(C(=O)Nc1cccc(C(F)(F)F)c1)c1ccccc1)C1CCCCC1 (stereo not given) | 21.9% (active)
45 | O=C(NC(=S)NCC1CCCO1)c1cccs1 (stereo not given) | inactive
46 | CSc1sc(C)cc1/C=N/O | inactive
47 | CS(=O)(=O)N1CCN(c2ccc([N+](=O)[O-])c(NCc3ccc(Cl)cc3)c2)CC1 | 1.16% (inactive)
48 | COc1ccc(-c2nn(-c3ccccc3)cc2/C=C(/C#N)C(N)=O)cc1[N+](=O)[O-] | inactive
49 | COc1ccc2c(c1)C(=O)N1[C@H]3c4cc(C)ccc4OC[C@@H]3[C@H](c3ccccc3)[C@]1(C)C(=O)N2 | 14.5% (active)
50 | CCCCCC[n+]1c(-c2ccccc2)csc1Nc1ccccc1 | 7.19% (inactive)
51 | O=C(COC(=O)C12CC3CC(CC(C3)C1)C2)Nc1ccc([N+](=O)[O-])cc1Br | inactive
52 | CN(C)/N=C/c1ccc(Sc2ccc([N+](=O)[O-])cc2[N+](=O)[O-])o1 | 2.35% (inactive)
53 | Cc1ccc(S(=O)(=O)Nc2ccc(-c3nnc(SCc4ccccc4Cl)o3)cc2)cc1 | 17.2% (active)
54 | COC(=O)[C@@]12CCCCN1[C@H](c1ccc(-c3ccc(C(C)=O)cc3)c(OC)c1)[C@@H]1C(=O)N(C)C(=O)[C@@H]12 | 3.06% (inactive)
55 | C[C@@H](NC(=O)c1ncn(Cc2ccccc2)c1C(=O)N[C@H](C)c1ccccc1)c1ccccc1 | 13.8% (active)
